Bioassay records: PubChem, National Center for Advancing Translational Sciences (NCATS)
G9a inh – qHTS Assay for Inhibitors of Histone Lysine Methyltransferase G9a; G9a H3K9 monomethylation, AlphaScreen, 2 h; Potency, µM (doses to about 102 µM), actives largely listed as inhibitors; actives 8.8% (n = 350,000); AID 504332, 2011; further: nearly all actives have a fitted effect of over 75% in size
Target sequence (Q96KQ7 913-1193 limits assumed): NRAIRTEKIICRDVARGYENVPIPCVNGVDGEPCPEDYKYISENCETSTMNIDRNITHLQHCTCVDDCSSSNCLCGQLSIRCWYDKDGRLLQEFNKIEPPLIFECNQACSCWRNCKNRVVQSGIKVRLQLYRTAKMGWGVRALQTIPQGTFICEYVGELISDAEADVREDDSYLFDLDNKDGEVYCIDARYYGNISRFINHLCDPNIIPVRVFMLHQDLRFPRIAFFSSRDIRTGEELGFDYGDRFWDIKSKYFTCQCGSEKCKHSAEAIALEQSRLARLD
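Readings reflect AlphaScreen signal from monomethyl-H3K9 antibody detection. HMT at 20 nM; substrate b-H3K9 500 nM; cofactor SAM 20 uM; 2 h RT reaction; compounds tested as titrations in qHTS with 15 min preincubation.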
HP1b chromo inh – HTS for Inhibitors of HP1-beta Chromodomain Interactions with Methylated Histone Tails | Chromobox protein homolog 1 (Homo sapiens), P83916 | Potency, µM (highest dose often 114 µM), usual class: inhibitors | AlphaScreen HP1-beta / biotin-H3K9me3 peptide binding | actives 0.56% (n = 390,000); further: nearly all actives have a fitted effect of over 70% in size
Target sequence (P83916 whole entry, looked up): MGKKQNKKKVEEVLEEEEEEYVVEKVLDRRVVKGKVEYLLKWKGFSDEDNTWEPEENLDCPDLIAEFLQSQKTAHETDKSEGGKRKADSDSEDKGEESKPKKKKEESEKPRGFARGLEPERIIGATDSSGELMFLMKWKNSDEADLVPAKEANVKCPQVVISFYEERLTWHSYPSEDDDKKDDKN
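HP1-beta protein (50 nM final) preincubated 30 min at room temperature with biotinylated H3(1-18)K9me3 peptide (50 nM) in PBS pH 7.4, 0.01% Tween-20, then compound added for 30 min. AlphaScreen streptavidin donor/nickel chelate acceptor beads (10 ug/mL final), 30 min dark, luminescence read.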
BAZ2B block – qHTS Assay for Inhibitors of BAZ2B; Bromodomain adjacent to zinc finger domain protein 2B (Homo sapiens), Q9UIF8; AlphaScreen BAZ2B-H3K14Ac peptide displacement; Potency, µM (titrated, usually from 114 µM), usual class: inhibitors; actives 4.4% (n = 360,000); further: nearly all actives have a fitted effect of over 60% in size
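AlphaScreen displacement of biotin-H3(5-23)K14Ac peptide (50 nM final) from BAZ2B (50 nM final) in PBS pH 7.4, 0.01% Tween-20; complex preformed 30 min RT, then compounds (top 110 uM) 30 min RT, beads 20 min dark.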
JMJD2A Tudor – qHTS Assay for Inhibitors of JMJD2A-Tudor Domain; Lysine-specific demethylase 4A (Homo sapiens), O75164; AlphaScreen JMJD2A-Tudor / H3K4me3 peptide binding; Potency, µM (doses to about 114 µM), actives largely listed as inhibitors; actives 4.4% (n = 390,000); AID 504339, 2011; further: nearly all actives have a fitted effect of over 50% in size
Sfp PPTase inh – qHTS Assay for Inhibitors of Bacillus subtilis Sfp phosphopantetheinyl transferase (PPTase); Potency, µM, usual class: inhibitors; actives 3.5% (n = 310,000); 4'-phosphopantetheinyl transferase ffp (Bacillus subtilis), Q9F4F7; AID 1490, 2009; Biochemical Sfp PPTase activity, qHTS;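 further: the enzyme is Sfp with the accession as filed and its product quenches rhodamine fluorescence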
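Buffer: 50 mM Hepes-Na pH 7.6, 10 mM MgCl2, 0.01% Nonidet P-40, 0.01% BSA. Enzyme 15 nM, pre-exposed to compound 15 min; substrates then added and fluorescence change tracked over 30 min.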
A number is an active result; [ ] = remark or other dose. In the library only some 12% were active in any assay of this set; here they are far more common. The call rests on the fitted dose curve; in most records, active means well fitted curve in the direction sought with a large enough effect; inconclusive means small, poorly fitted or top-dose-only effect, or another doubt; inactive means no such curve, though single readings can be large; an effect the other way counts as inactive or inconclusive.

Cc1onc(C(=O)N2CCN(C(c3ccccc3)c3ccccc3)CC2)c1[N+](=O)[O-] was read as G9a inh inactive, HP1b chromo inh inactive, BAZ2B block inactive, JMJD2A Tudor inactive and Sfp PPTase inh inactive.
O=C1N[C@@H](Cc2c[nH]c3ccccc23)C(=O)N[C@H]1Cc1ccccc1 was read as HP1b chromo inh inactive and JMJD2A Tudor inactive.
O=C(COC(=O)c1ccc(Cl)nc1)Nc1ccc(N2CCOCC2)cc1 was read as G9a inh 56µM, HP1b chromo inh inactive, BAZ2B block inactive and JMJD2A Tudor inactive.
For O=c1c2cccnc2n(Cc2ccc(Cl)cc2)c(=O)n1Cc1ccc(F)cc1 the results were G9a inh inactive, HP1b chromo inh inactive, BAZ2B block inactive and JMJD2A Tudor inactive.
CCC(=O)N1CCN(c2ccc(NC(=O)c3ccc4c(c3)OCCO4)cc2)CC1 was read as G9a inh inactive, HP1b chromo inh inactive, BAZ2B block inactive, JMJD2A Tudor inactive and Sfp PPTase inh inactive.
CCn1c(=O)n(-c2ccc3c(c2)OCO3)c2nc(-c3cc(OC)ccc3OC)nc(C(N)=O)c21 was read as G9a inh inactive, HP1b chromo inh inactive, BAZ2B block inconclusive and JMJD2A Tudor inactive.
For Cc1cccn2c(=O)c3cc(C(=O)NCc4ccco4)c(=N)n(CCc4ccccc4)c3nc12 the results were G9a inh inactive, HP1b chromo inh inactive, BAZ2B block inactive, JMJD2A Tudor inconclusive and Sfp PPTase inh 89µM.
`CCCNC(=O)c1cc2n(n1)CCCN(Cc1ccc(F)cc1)C2=O` gave G9a inh inactive, HP1b chromo inh inactive, BAZ2B block inactive and JMJD2A Tudor inactive.
CCC(=O)Oc1ccc(C2Nc3ccccc3-c3nnc(SC)nc3O2)cc1 (configuration not stated) was read as G9a inh inactive, HP1b chromo inh inactive, BAZ2B block inactive and JMJD2A Tudor inactive.
For S=c1[nH]c2ccc(Cc3ccc4[nH]c(=S)[nH]c4c3)cc2[nH]1 the results were G9a inh 0.282µM, HP1b chromo inh inactive, BAZ2B block inactive, JMJD2A Tudor inactive and Sfp PPTase inh 28.2µM.
COc1ccc(CN2C(=O)/C(=C/c3ccncc3)SC2=S)cc1 was read as G9a inh 28µM, HP1b chromo inh inconclusive, BAZ2B block 8.9µM, JMJD2A Tudor 50µM and Sfp PPTase inh inconclusive.
For COc1ccc(N2CCN(C(=O)c3ccc(Cn4c(=S)[nH]c5ccc(N6CCOCC6)cc5c4=O)cc3)CC2)cc1 the results were G9a inh inconclusive, HP1b chromo inh inactive, BAZ2B block inactive, JMJD2A Tudor inactive and Sfp PPTase inh 70.8µM.
Screening CCOC(=O)N1CCN(C(=O)c2cn(C)c(=O)c3c2c2ccccc2n3C)CC1 returned G9a inh inactive, HP1b chromo inh inactive, BAZ2B block inactive, JMJD2A Tudor inactive and Sfp PPTase inh inactive.
C=CCNc1oc(-c2ccc(OC)cc2)nc1C#N was read as G9a inh 56.2µM, HP1b chromo inh inactive, BAZ2B block inactive, JMJD2A Tudor inactive and Sfp PPTase inh inactive.
For CCN(C[C@H]1N[C@@](Cc2ccccc2)(C(=O)OC)[C@H]2C(=O)N(Cc3ccccc3)C(=O)[C@@H]12)C(=O)Nc1ccc(Cl)cc1 the results were HP1b chromo inh inactive and JMJD2A Tudor inactive.
`CC1=C(C(=O)Nc2ccccc2)C(c2ccco2)C(C#N)=C(SCC(=O)OC(C)C)N1` (configuration not stated) gave G9a inh inactive, HP1b chromo inh inactive, JMJD2A Tudor inactive and Sfp PPTase inh inactive.
Screening COc1cc(OC)c(NC(=O)CCCn2nc(C)c3c(C)n(-c4ccccc4)nc3c2=O)cc1Cl returned G9a inh inactive, HP1b chromo inh inactive, BAZ2B block inactive and JMJD2A Tudor inactive.
`Cc1cccc(-n2cnc(C(=O)NNC(=S)Nc3ccc(Cl)cc3)c2)n1` gave G9a inh 8.9µM, HP1b chromo inh inactive, BAZ2B block 11µM, JMJD2A Tudor 35µM and Sfp PPTase inh inactive.
`O=C(Cn1c(=O)nc(-c2ccccc2)c2ccccc21)Nc1cccc(C(F)(F)F)c1` gave G9a inh inactive, HP1b chromo inh inactive, BAZ2B block inactive and JMJD2A Tudor inactive.
Screening Cc1ccc(CNc2nc(-c3ccco3)nn2S(=O)(=O)c2ccc3ccccc3c2)cc1 returned G9a inh inactive, HP1b chromo inh inactive, BAZ2B block inconclusive and JMJD2A Tudor inactive.
For O=C(Nc1cccc([N+](=O)[O-])c1)N1CCCc2ccccc21 the results were G9a inh inactive, HP1b chromo inh inactive, BAZ2B block inactive, JMJD2A Tudor inactive and Sfp PPTase inh inactive.
Screening CCC(C)OC(=O)/C(C#N)=C\c1ccc(-c2cccc(C(F)(F)F)c2)o1 (configuration not stated) returned G9a inh inactive, HP1b chromo inh inactive, BAZ2B block inactive and JMJD2A Tudor inactive.
For Cn1c(SCc2nnc(-c3ccccc3Br)o2)nc2sc3c(c2c1=O)CCC3 the results were G9a inh inactive, HP1b chromo inh inactive, BAZ2B block inactive, JMJD2A Tudor inactive and Sfp PPTase inh 79.4µM.
`O=C(CN1CCN(CCN2C(=O)c3cccc4cccc(c34)C2=O)CC1)c1ccc(Cl)cc1` gave G9a inh 7.9µM, BAZ2B block inactive and Sfp PPTase inh inactive.
Screening COC(=O)c1nc(NC2=NCCCCC2)n[nH]1 returned G9a inh inconclusive, HP1b chromo inh inactive, BAZ2B block inactive, JMJD2A Tudor 79µM and Sfp PPTase inh inactive.
For N#C/C(=C\c1coc2ccccc2c1=O)C(N)=S the results were G9a inh 1.8µM, HP1b chromo inh inconclusive, BAZ2B block inconclusive, JMJD2A Tudor inactive and Sfp PPTase inh inactive.
`CC(OCCN1CCCC1)(c1ccc(F)cc1)c1ccc(F)cc1` gave G9a inh inactive, HP1b chromo inh inactive, BAZ2B block inactive, JMJD2A Tudor 89µM and Sfp PPTase inh inactive.
`C/C(O)=C(\C#N)c1nnc2n1CCCCC2` gave G9a inh 10µM, HP1b chromo inh inactive, BAZ2B block 56.2µM, JMJD2A Tudor inconclusive and Sfp PPTase inh inconclusive.
For COc1cccc(-c2cc(C(=O)NCCc3ccc(OC)c(OC)c3)no2)c1 the results were G9a inh inactive, HP1b chromo inh inactive, BAZ2B block inactive and JMJD2A Tudor inactive.
For O=C(Nc1ccc(F)c(Cl)c1)C1Cc2ccccc2CN1S(=O)(=O)c1ccc(F)cc1 (configuration not stated) the results were G9a inh inactive, HP1b chromo inh inactive, BAZ2B block inconclusive and JMJD2A Tudor inactive.
For COc1ccc2oc(C(=O)Nc3ccccc3N3CCOCC3)c(C)c2c1 the results were G9a inh 45µM, HP1b chromo inh inactive, BAZ2B block inactive and JMJD2A Tudor inactive.
COc1cc2c(cc1OC)OC(C)(C)C=C2 was read as Sfp PPTase inh inactive.
COCCn1c(=O)c(-c2ccccc2)nc2cnc(Nc3ccccc3)nc21 was read as G9a inh inactive[12.7 µM] and Sfp PPTase inh inactive.
Screening CC(=O)c1ccc(NC(=O)c2cc3c([nH]c2=O)CC(c2ccccc2)CC3=O)cc1 (configuration not stated) returned G9a inh inactive, HP1b chromo inh inactive, BAZ2B block inactive and JMJD2A Tudor inactive.
CCC1=C(OC(=O)N(CC)CC)N2C(=O)OC(=NCCOC)[C@]2(C)[C@H]2C1=CC[C@H]1C(=O)N(C)C(=O)[C@H]12 was read as Sfp PPTase inh inactive.
